# According to the supplement of paper PMC6555819:
# Key:
# Assay in all cases: PBM binding z-score (relative to random genomic background probes); higher = stronger binding; sequences stand for … in GC…GCGATTGACAGCGTAGAATGAAGG
# [1] = system: PPARg:RXRa DBDmut IVT, anti-RXR (DBD mutation: RXRa K156A/R161A, NR concentration 270 nM, RXRa partner concentration 90 nM)
# Method in brief: (§1)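 Custom Agilent 4×180K protein-binding microarrays carried double-stranded probes, each with a 34-nt variable region. These regions held direct-repeat seeds, single-nucleotide variants, half-site ablations and random human genomic background sequences. Ligand-free nuclear receptor dimers were incubated on the arrays for 1 h, antibodies against each partner (one per run) detected binding, and scanned fluorescence was regression-normalized. Binding z-scores take the random background probes as reference.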
# [2] = system: PPARg:RXRa IVT, anti-PPARg (NR concentration 270 nM, RXRa partner concentration 90 nM)
# Method in brief: as §1
# [3] = system: PPARg DBDmut:RXRa IVT, anti-PPARg (DBD mutation: PPARg1 K132A/R137A, NR concentration 270 nM, RXRa partner concentration 90 nM)
# Method in brief: as §1
# [4] = system: PPARg DBDmut IVT, anti-PPARg (DBD mutation: PPARg1 K132A/R137A, NR concentration 270 nM)
# Method in brief: as §1
# [5] = system: PPARg homodimer (NR concentration 180 nM)
# Method in brief: as §1
# [6] = system: PXR:RXRa (NR concentration 270 nM, RXRa partner concentration 90 nM)
# Method in brief: as §1
# [7] = system: PXR homodimer (NR concentration 270 nM)
# Method in brief: as §1
# [8] = system: RARa:RXR (NR concentration 270 nM, RXRa partner concentration 90 nM)
# Method in brief: as §1
# [9] = system: RARa homodimer (NR concentration 270 nM)
# Method in brief: as §1
# [10] = system: RARb:RXRa (NR concentration 270 nM, RXRa partner concentration 90 nM)
# Method in brief: as §1
# [11] = system: RARb homodimer (NR concentration 270 nM)
# Method in brief: as §1
# [12] = system: RARg:RXRa (NR concentration 270 nM, RXRa partner concentration 90 nM)
# Method in brief: as §1
# [13] = system: RARg homodimer (NR concentration 270 nM)
# Method in brief: as §1
# [14] = system: RXRa DBDmut IVT, anti-RXR (DBD mutation: RXRa K156A/R161A, NR concentration 90 nM)
# Method in brief: as §1
# [15] = system: RXRa homodimer (NR concentration 180 nM)
# Method in brief: as §1
# [16] = system: THRa:RXRa (NR concentration 90 nM, RXRa partner concentration 90 nM)
# Method in brief: as §1
# [17] = system: THRa homodimer (NR concentration 90 nM)
# Method in brief: as §1
# [18] = system: VDR homodimer (NR concentration 270 nM)
# Method in brief: as §1
Sequence,PBM binding z-score [1],PBM binding z-score [2],PBM binding z-score [3],PBM binding z-score [4],PBM binding z-score [5],PBM binding z-score [6],PBM binding z-score [7],PBM binding z-score [8],PBM binding z-score [9],PBM binding z-score [10],PBM binding z-score [11],PBM binding z-score [12],PBM binding z-score [13],PBM binding z-score [14],PBM binding z-score [15],PBM binding z-score [16],PBM binding z-score [17],PBM binding z-score [18]
ATCTCTAGGTAAGACTCAGTTCAGTGAAGAACGC,1.86,0.996,1.18,1.16,1.11,1.04,1.31,0.197,0.948,0.386,0.723,0.0914,0.115,0.479,-0.0944,0.922,0.796,1.42
GATATTAGTTGAAAGGGCAACCGAATGATTCTCG,0.557,1.16,0.952,0.799,2.21,0.994,0.916,1.81,2.21,2.27,2.28,1.73,1.61,1.04,1.58,0.705,0.0377,0.787
CAAACTAGGTCAAAGGTCACAGTCGAGCCAACCA,8.58,9.39,3.19,2.73,4.25,6.88,1.29,8.53,1.9,5.89,5.31,8.75,7.36,2.94,9.91,5.02,2.38,2.73
ACAGACAGGTGATGAAGGTAAGTCAGGCTATCAT,0.134,0.289,0.49,-0.485,-0.00799,-0.348,-0.234,-0.203,0.26,0.27,0.406,0.153,0.428,-0.263,0.248,0.617,-0.25,-0.186
GCATATAGGTAATACAAGGTTAAAGTCCGATTGT,4.38,3.23,0.799,0.913,1.39,2.6,0.613,2.53,0.428,0.87,1.42,0.95,0.775,0.599,1.39,4.03,0.575,0.898
ACTTACGGGTCAACGAGGTTATAGCACGCGTATA,3.5,4.09,1.65,1.55,2.55,5.1,3.34,5.39,1.16,4.13,3.53,5.57,5.3,2.71,6.39,4.01,1.25,3.96
TCTTCTAGATCAAGCAGGTTAAGAAAGCCTGAGT,1.76,0.683,0.767,0.698,0.504,0.69,0.108,0.523,-0.00815,0.276,0.111,0.248,-0.0717,0.841,0.526,0.295,-0.392,0.0619
GCGACTGGGGCATCAGCAGGTTACCCTAACTTAA,3.51,2.87,-0.922,-0.0321,0.248,0.197,-0.267,0.596,-0.765,0.794,0.901,0.748,0.106,-0.65,0.381,1.29,0.628,-0.558
TAGCCTAGGTCATTCAGGGGCCATTATAGAAAGC,1.86,3.06,0.753,0.98,2.02,3.3,0.128,3.79,0.894,3.98,3.54,6.28,4.48,2.04,3.12,3.69,1.13,1.96
CGTCCAAGGTCAGCAGTTCAGTGAAAGCGACGTG,2.51,2.84,0.0799,0.847,1.67,3.52,1.29,3.96,0.38,5.29,4.62,5.66,6.02,2.93,4.16,3.78,2.45,2.41
TAGCCTAGGTCAGATCGGGCTAGTATACGCTATA,0.118,1.07,-0.407,-0.708,0.037,0.63,-0.428,1.5,-0.679,2.78,1.59,2.48,3.26,-0.66,1.34,3.37,-0.538,-0.698
CAGCCTAGGTCAGGACCAGTATAGGAGGAACGTT,1.07,1.37,-0.507,-1.17,0.861,0.277,-0.104,0.885,0.139,3.26,1.97,2.81,3.89,-0.0885,1.7,1.94,0.463,-0.0387
GAAACGAGGGCATTCGAGTTGATAGCATGGCGAT,4.26,3.42,0.513,0.0284,-0.429,3.68,1.26,0.561,0.0115,1.85,0.628,1.26,1.38,3.03,1.09,3.47,-0.43,3.34
CAACCTAGGTCAGGGCCAGTATAGGAGGAACGTT,2.7,3.26,0.0736,0.168,1.57,0.478,-0.518,1.45,0.172,3.51,2.7,3.49,4.18,0.0707,2.07,2.12,0.435,-0.128
GGAACGAGGGCAAGCTGATAGCAGAGTTTGATGG,3.83,2.53,-0.705,-0.924,-0.391,0.149,0.429,-0.0859,-0.744,2.46,0.957,1.17,1.95,1.68,0.6,0.878,-0.593,1.03
CATACAGGGTGAGCTAGGCCAGAGTAGGGACGGC,0.503,1.32,-0.282,-0.518,-0.692,-0.394,-0.379,-0.0235,-0.0733,0.894,0.342,0.54,0.662,-1.01,0.302,0.989,0.182,-0.497
GCAGACAGGAGAAACGCAGGTAACTCAGGGTGGC,-0.542,-0.859,-0.9,-0.99,-0.201,-0.694,-0.412,-0.368,-1.26,-0.624,-0.808,-0.38,-0.484,-0.907,-0.112,0.301,-0.985,-0.432
CCGAGTACGTTATGGGGCATTCAGGCAACGGTGA,0.389,0.0516,-0.885,-0.78,-0.751,-0.602,-0.398,-0.541,-0.162,0.16,0.358,-0.121,-0.0152,3,-0.121,0.188,-0.521,1.4
CCTTACGGGTCACTGACAGGTGATAGCATTTGGA,3.73,3.99,0.64,-0.737,2.47,4.3,0.473,5.06,0.945,4.15,3.85,5.63,4.84,2.09,6.14,3.23,0.557,1.31
CCTCGTTGGTCAGGAGGTCACACACCGGATATGA,0.408,2.72,0.14,0.13,3.05,4.26,0.821,4.73,1.57,3.75,4.36,5.12,4.22,0.642,4.63,3.54,2.26,2.22
TCATATAGGTAAATGCTAGGTGAAAGTACGATCT,3.93,3.03,1.24,1.57,0.891,0.968,0.678,1.38,1.13,0.64,0.7,0.683,0.548,1.67,1.26,1.6,0.701,0.431
CGTCAAAGTTCAACTAAGGTAACGTACAGCACGC,0.621,2.54,0.979,0.528,3.88,5.9,4.77,4.72,2.23,5.42,4.47,6.1,6.82,4.86,5.14,5.27,2.13,4.15
TTACCAAGGTGAAAGCTCGTTGATGCACGCCTTG,1.69,2.4,0.152,-0.364,-0.529,-0.393,-1,0.109,-0.866,1.3,0.13,0.342,0.28,-0.23,0.617,1.38,0.107,-0.644
ATATGTAGGCTAAGGGTCATTCAGGTTGGTTCGC,5.51,6.21,1.21,1.43,2.35,4.78,1.76,4.17,0.917,3.36,3.85,3.93,2.76,2.03,4.31,3.16,1.17,3.63
GCTAGCAGGCCATTTGCGTCACTCAATGACGGGC,1.06,-0.0589,-0.895,-0.638,-1.08,-0.562,-0.856,-0.774,-1.25,-0.167,-0.848,-0.404,-0.336,-0.115,-0.347,-0.649,-0.795,-0.529
GTACAAAGGTGAATAGGTCGTTGATGAGTAGGCG,2.92,4.14,1.72,0.526,2.64,2.15,0.501,3.42,1.23,3.49,3.11,4.37,2.79,0.47,3.43,1.72,-0.0459,0.65
ACTAGTTGGTCAGCTGAGGTTACACACAATTCGG,1.4,1.58,0.987,0.803,1.09,2.46,0.19,1.64,-0.138,1.73,2.03,1.46,1.69,0.642,1.31,3.86,1.97,1.01
TCTAGTTGGTCAAAGATCACACACTCGAAATGCG,2.51,2.84,1.33,1.22,1.93,1.07,0.547,1.77,0.928,1.3,0.919,1.57,0.992,1.48,1.61,0.536,0.263,0.452
CCGAGTAGGTTATGGGGCATTCACGCAACGGTGA,3.46,3.48,0.0074,-0.799,1.81,-0.0726,-0.244,0.125,0.665,1.06,0.898,0.542,0.597,-0.117,0.816,0.155,-0.0267,0.416
